Data: PubChem BioAssay (EPA / NIEHS)
The source made the active and inactive calls. How the source made its calls: active means hit-call score of the fitted dose curve at least 0.9, where 1 is the maximum; inactive means score below 0.9.

Experiments:
[1] = ATG_CRE_CIS: Attagene CIS-FACTORIAL HepG2 Assay for human cAMP Responsive Element (CRE) binding protein 3 (AID 2282926); conditions: HepG2 CRE cis-reporter, Attagene multiplexed mRNA; actives raise or lower the signal
Method in brief: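 HepG2 cells transiently transfected with a multiplexed reporter library (CRE-driven unit among them) were dosed for 24 h. Reporter mRNA was quantified by RT-PCR, fluorescent labelling, HpaI digestion and capillary electrophoresis, with bidirectional fitting against DMSO baseline.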

[2] = biological target: CCAAT/enhancer-binding protein beta (Homo sapiens) (UniProt P17676); assay: ATG_C_EBP_CIS: Attagene CIS-FACTORIAL HepG2 Assay for human CCAAT/Enhancer Binding Protein (C/EBP) beta (AID 2282927); conditions: HepG2 Attagene cis-factorial transcription factor reporter; actives raise or lower the signal
Chain of CCAAT/enhancer-binding protein beta (Homo sapiens) (P17676 whole entry, looked up): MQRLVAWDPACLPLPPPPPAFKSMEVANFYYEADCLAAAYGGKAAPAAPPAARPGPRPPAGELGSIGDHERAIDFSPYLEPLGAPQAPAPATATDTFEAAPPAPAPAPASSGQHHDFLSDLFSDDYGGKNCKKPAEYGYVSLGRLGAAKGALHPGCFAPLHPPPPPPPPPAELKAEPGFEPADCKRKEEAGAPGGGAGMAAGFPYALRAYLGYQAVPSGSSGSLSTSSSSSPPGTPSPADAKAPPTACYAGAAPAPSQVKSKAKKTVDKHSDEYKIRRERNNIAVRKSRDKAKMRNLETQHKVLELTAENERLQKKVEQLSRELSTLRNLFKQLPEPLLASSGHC
Method in brief: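 Changes in reporter mRNA, rather than exogenous chimeric receptor activity, reflect native C/EBP signalling in transfected HepG2 cells dosed for 24 h; transcripts are detected by RT-PCR and capillary electrophoresis.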

[3] = ATG_CMV_CIS: Attagene CIS-FACTORIAL HepG2 Assay for human CMV (Internal Marker) (AID 2282928); conditions: HepG2 CMV promoter reporter, transcription factor profiling; actives raise or lower the signal;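 further: endpoint acts as a background internal control marker rather than a target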
Method in brief: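 Cell system: HepG2, transiently transfected multiple reporter units under cis promoters. Exposure: 24 h. Detection: RT-PCR, FAM labeling, HpaI digestion, capillary electrophoresis. Analysis: bidirectional, DMSO baseline.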

[4] = ATG_DR4_LXR_CIS: Attagene CIS-FACTORIAL HepG2 Assay for human Liver X Receptor (LXR), DR4 submotif (AID 2282929); conditions: HepG2 Attagene DR4 cis-reporter, mRNA transcription; actives raise or lower the signal
Method in brief: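 After transient transfection with multiplexed cis-promoter reporter units, HepG2 cells received test chemicals for 24 h. Reporter mRNA induction, detected by fluorescence after RT-PCR and capillary electrophoresis, was scored relative to DMSO.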

[5] = biological target: Aryl hydrocarbon receptor (Homo sapiens) (UniProt P35869); assay: ATG_Ahr_CIS: Attagene CIS-FACTORIAL HepG2 Assay for human Aryl Hydrocarbon Receptor (Ahr) (AID 2282930); conditions: HepG2 AhR cis-factorial reporter transcription; actives raise or lower the signal
Chain of Aryl hydrocarbon receptor (Homo sapiens) (P35869 whole entry, looked up): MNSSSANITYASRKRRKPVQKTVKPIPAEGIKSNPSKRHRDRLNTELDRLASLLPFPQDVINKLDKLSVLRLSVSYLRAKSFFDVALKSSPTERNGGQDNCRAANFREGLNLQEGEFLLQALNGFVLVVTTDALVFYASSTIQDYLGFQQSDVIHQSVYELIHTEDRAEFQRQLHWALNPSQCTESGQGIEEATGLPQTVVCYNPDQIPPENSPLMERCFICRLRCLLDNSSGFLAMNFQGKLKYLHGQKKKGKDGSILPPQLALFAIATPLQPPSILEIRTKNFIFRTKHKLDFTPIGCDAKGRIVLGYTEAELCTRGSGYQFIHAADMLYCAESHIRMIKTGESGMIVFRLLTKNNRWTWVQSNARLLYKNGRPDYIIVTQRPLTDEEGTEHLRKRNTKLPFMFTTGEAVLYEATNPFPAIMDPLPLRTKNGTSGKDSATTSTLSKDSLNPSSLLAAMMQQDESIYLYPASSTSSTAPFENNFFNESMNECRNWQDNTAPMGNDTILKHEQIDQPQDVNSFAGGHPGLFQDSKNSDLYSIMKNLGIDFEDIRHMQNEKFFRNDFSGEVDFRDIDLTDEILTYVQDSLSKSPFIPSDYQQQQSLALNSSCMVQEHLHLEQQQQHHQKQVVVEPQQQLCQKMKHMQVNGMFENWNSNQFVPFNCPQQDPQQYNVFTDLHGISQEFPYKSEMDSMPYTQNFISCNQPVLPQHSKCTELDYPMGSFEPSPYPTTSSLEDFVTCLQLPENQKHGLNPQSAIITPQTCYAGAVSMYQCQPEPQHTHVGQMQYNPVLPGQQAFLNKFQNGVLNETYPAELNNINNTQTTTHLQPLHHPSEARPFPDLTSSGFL
Method in brief: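 HepG2, transient MRTU (cis) transfection, 24 h exposure. RNA → cDNA → PCR → 6-FAM primer extension → HpaI 2 h 37 C → CE. Fit: bidirectional, DMSO baseline.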

[6] = ATG_AP_1_CIS: Attagene CIS-FACTORIAL HepG2 Assay for human Activator Protein 1 (AP-1) (AID 2282931); conditions: HepG2 Attagene cis-factorial AP-1 reporter mRNA; actives raise or lower the signal
Method in brief: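 After 24 h incubation with test chemical, RNA from transfected HepG2 cells was reverse-transcribed, amplified, fluorescently labelled and digested before capillary electrophoresis. Reporters were driven by cis-regulatory promoters; activity fitted bidirectionally versus DMSO.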

[7] = ATG_AP_2_CIS: Attagene CIS-FACTORIAL HepG2 Assay for human Activator Protein 2 (AP-2) (AID 2282932); conditions: HepG2 AP-2 cis-reporter, Attagene transcription factor profiling; actives raise or lower the signal
Method in brief: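 Step one: transient transfection of HepG2 with reporter transcription units. Step two: 24 h chemical exposure. Step three: RNA extraction, RT-PCR, labelled fragment analysis by capillary electrophoresis; DMSO serves as baseline.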

[8] = ATG_BRE_CIS: Attagene CIS-FACTORIAL HepG2 Assay for human Bone Morphogenetic Protein (BMP) Response Element (BRE) (AID 2282933); conditions: HepG2 BMP response element reporter, Attagene transcription factor profiling; actives raise or lower the signal
Method in brief: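 Multiplexed cis-reporter assay, HepG2, 24 h exposure. mRNA from reporter units quantified via RT-PCR/CE; DMSO baseline; bidirectional curve fit.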

[9] = biological target: Transcription factor E2F1 (Homo sapiens) (UniProt Q01094); assay: ATG_E2F_CIS: Attagene CIS-FACTORIAL HepG2 Assay for human E2F Transcription Factor 1 (AID 2282935); conditions: HepG2 Attagene cis-reporter, E2F reporter RNA transcripts; actives raise or lower the signal
Chain of Transcription factor E2F1 (Homo sapiens) (Q01094 whole entry, looked up): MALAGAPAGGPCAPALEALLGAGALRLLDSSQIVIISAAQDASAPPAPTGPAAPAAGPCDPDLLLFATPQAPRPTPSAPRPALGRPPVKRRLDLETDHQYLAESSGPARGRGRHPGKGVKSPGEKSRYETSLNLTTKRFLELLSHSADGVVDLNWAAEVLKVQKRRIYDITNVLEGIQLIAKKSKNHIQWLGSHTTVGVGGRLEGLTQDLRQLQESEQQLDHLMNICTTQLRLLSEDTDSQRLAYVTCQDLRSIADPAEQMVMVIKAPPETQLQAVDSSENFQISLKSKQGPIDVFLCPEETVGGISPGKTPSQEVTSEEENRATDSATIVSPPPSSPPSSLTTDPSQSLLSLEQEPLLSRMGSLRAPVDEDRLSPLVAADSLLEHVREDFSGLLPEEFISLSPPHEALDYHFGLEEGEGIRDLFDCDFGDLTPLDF
Method in brief: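 Total RNA from 24 h-treated, reporter-transfected HepG2 cells undergoes DNase I treatment, oligo(dT) reverse transcription, PCR and 6-FAM primer extension before capillary electrophoresis.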

[10] = ATG_E_Box_CIS: Attagene CIS-FACTORIAL HepG2 Assay for human Enhancer Box (E-box) (AID 2282936); conditions: HepG2 E-box cis-reporter transcription, actives raise or lower the signal
Method in brief: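 DMSO served as negative control and baseline for bidirectional fitting. Human hepatoma HepG2 cells, transiently transfected with cis-reporter constructs, were dosed 24 h; reporter mRNA read by RT-PCR and capillary electrophoresis.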

[11] = ATG_M_61_CIS: Attagene CIS-FACTORIAL HepG2 Assay for M61 Transcription Factor (Internal Marker) (AID 2282937); conditions: HepG2 Attagene CIS-FACTORIAL M61 internal marker reporter; actives raise or lower the signal
Method in brief: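 Using transiently transfected HepG2 liver cells, reporter transcript levels were assessed 24 h post-dosing by RT-PCR and capillary electrophoresis. Changes in either direction were fitted relative to DMSO controls.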

[12] = ATG_EGR_CIS: Attagene CIS-FACTORIAL HepG2 Assay for human Early Growth Response 1 (EGR1) (AID 2282938); conditions: HepG2 Attagene CIS-FACTORIAL EGR reporter mRNA; actives raise or lower the signal
Method in brief: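 Fluorescent capillary-electrophoresis signal of reporter cDNA fragments serves as read-out. HepG2 cells bear transiently transfected cis-promoter reporter units and are exposed 24 h; gain- or loss-of-signal is fitted against DMSO.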

[13] = ATG_M_19_CIS: Attagene CIS-FACTORIAL HepG2 Assay for M19 Transcription Factor (Internal Marker) (AID 2282939); conditions: HepG2 Attagene CIS-FACTORIAL M19 internal marker reporter; actives raise or lower the signal
Method in brief: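 Signals come from fluorescence of labelled reporter-specific PCR fragments resolved by capillary electrophoresis, following 24 h treatment of HepG2 cells transfected with cis-promoter reporter units; activity was fitted in both directions relative to DMSO.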

[14] = ATG_ERE_CIS: Attagene CIS-FACTORIAL HepG2 Assay for Estrogen Response Element (ERE) (AID 2282940); conditions: HepG2 ERE cis-reporter, Attagene RNA transcript; actives raise or lower the signal
Method in brief: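 Fluorescence of capillary-separated, FAM-labelled reporter cDNA fragments indicates reporter mRNA levels in HepG2 cells exposed to chemicals for 24 h. Transient transfection with cis-regulated units; data fitted in both directions against DMSO.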

[15] = ATG_Ets_CIS: Attagene CIS-FACTORIAL HepG2 Assay for human Erythroblast Transformation Specific (ETS) (AID 2282941); conditions: HepG2 ETS cis-reporter transcription, actives raise or lower the signal
Method in brief: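 After transient cis-reporter transfection, HepG2 cells receive test chemical for 24 h. Reporter mRNA levels, measured by RT-PCR and capillary electrophoresis fluorescence, are analysed bidirectionally relative to the DMSO baseline.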

[16] = biological target: Hepatocyte nuclear factor 3-beta (Homo sapiens) (UniProt Q9Y261); assay: ATG_FoxA2_CIS: Attagene CIS-FACTORIAL HepG2 Assay for human Forkhead box A2 (FOXA2) (AID 2282942); conditions: HepG2 cis-reporter transcription factor activity, 24 h; actives raise or lower the signal
Chain of Hepatocyte nuclear factor 3-beta (Homo sapiens) (Q9Y261 whole entry, looked up, the tested form may be a part): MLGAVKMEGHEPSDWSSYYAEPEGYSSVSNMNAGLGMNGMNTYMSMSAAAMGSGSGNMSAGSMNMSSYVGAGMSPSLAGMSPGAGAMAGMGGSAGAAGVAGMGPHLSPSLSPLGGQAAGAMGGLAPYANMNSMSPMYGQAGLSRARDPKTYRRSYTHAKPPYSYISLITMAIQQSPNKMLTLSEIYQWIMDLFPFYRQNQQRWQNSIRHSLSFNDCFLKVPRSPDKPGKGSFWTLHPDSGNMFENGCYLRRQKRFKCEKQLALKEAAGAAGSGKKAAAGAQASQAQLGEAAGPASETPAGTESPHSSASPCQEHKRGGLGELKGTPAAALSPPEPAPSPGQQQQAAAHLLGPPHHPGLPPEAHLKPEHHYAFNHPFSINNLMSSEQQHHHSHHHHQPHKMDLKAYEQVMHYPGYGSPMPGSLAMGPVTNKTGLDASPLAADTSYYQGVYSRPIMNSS
Method in brief: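 Fluorescence signal of reporter cDNA fragments, separated by capillary electrophoresis, reflects endogenous transcription factor activity in transfected HepG2 after 24 h. Both increases and decreases fitted against DMSO.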

[17] = ATG_FoxO_CIS: Attagene CIS-FACTORIAL HepG2 Assay for human Forkhead box O (FoxO) (AID 2282943); conditions: HepG2 Attagene cis-reporter, FoxO element, mRNA; actives raise or lower the signal
Method in brief: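 Human hepatoma HepG2 cells carry transiently introduced reporter transcription units controlled by cis promoter elements. Chemical treatment lasted 24 h, and mRNA signal was compared with DMSO.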

[18] = ATG_GATA_CIS: Attagene CIS-FACTORIAL HepG2 Assay for human GATA Binding Protein (AID 2282944); conditions: HepG2 GATA cis-element reporter, Attagene multiplex mRNA; actives raise or lower the signal
Method in brief: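 After transfecting HepG2 cells with multiple cis-regulated reporter units, chemicals are dosed for 24 h; isolated RNA undergoes RT-PCR and fluorescent labeling before capillary electrophoresis, with activity expressed against DMSO.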

[19] = ATG_GLI_CIS: Attagene CIS-FACTORIAL HepG2 Assay for human Zinc Finger Protein GLI1 (AID 2282945); conditions: HepG2, Attagene cis-factorial reporter mRNA, GLI element; actives raise or lower the signal
Method in brief: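 Bidirectional curve fits relative to DMSO, using reporter mRNA levels from RT-PCR plus capillary electrophoresis. Cells were HepG2 transiently carrying cis-regulated reporter constructs, harvested 24 h after dosing.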

Measured: AC50

CC(=O)[C@H]1CC[C@H]2[C@@H]3CC=C4C[C@@H](O)CC[C@]4(C)[C@H]3CC[C@]12C
active: [14] 2.32 µM
inactive: [1] | [2] | [3] | [4] | [5] | [6] | [7] | [8] | [9] | [10] | [11] | [12] | [13] | [15] | [16] | [17] | [18] | [19]

CC(C)[C@@H]1CC[C@@H](C)CC1=O
inactive: [1] | [2] | [3] | [4] | [5] | [6] | [7] | [8] | [9] | [10] | [11] | [12] | [13] | [15] | [16] | [17] | [18] | [19]

Clc1ccc(Cl)c(Cl)c1Cl
inactive: [1] | [2] | [3] | [4] | [6] | [7] | [8] | [9] | [10] | [11] | [12] | [13] | [15] | [16] | [17] | [18] | [19]
active: [5] 31.7 µM

C#C[C@]1(O)CC[C@H]2[C@@H]3CCC4=Cc5oncc5C[C@]4(C)[C@H]3CC[C@@]21C
active: [1] 41.2 µM | [4] 14.5 µM | [6] 26.2 µM | [9] 33.4 µM | [10] 53.8 µM | [12] 21.9 µM | [14] 0.83 µM | [15] 26.1 µM | [17] 60.4 µM | [18] 54.6 µM | [19] 60.9 µM
inactive: [2] | [3] | [5] | [7] | [8] | [11] | [16]

CCC(=O)OCc1ccccc1
inactive: [1] | [2] | [3] | [4] | [5] | [6] | [7] | [8] | [9] | [10] | [11] | [12] | [13] | [15] | [18] | [19]

CC(=O)OCCC(C)CC(C)(C)C (centres undefined)
inactive: [1] | [2] | [3] | [4] | [5] | [6] | [7] | [8] | [9] | [10] | [11] | [12] | [13] | [14] | [16] | [17] | [18] | [19]

C[Si](O[Si](C)(C)C)O[Si](C)(C)C
inactive: [1] | [2] | [3] | [4] | [6] | [7] | [8] | [9] | [10] | [11] | [12] | [13] | [15] | [16] | [17] | [19]
active: [5] 52.8 µM
